# Experimental data as given in PubChem BioAssay (Tox21).
# Active and inactive are the calls of the source. Calls follow the shape of the full dose curve.
# Test: qHTS assay to identify small molecule agonists of the sonic hedgehog signaling (Shh) pathway (AID 1259368);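 also: NIH/3T3-derived 3T3Gli1-Luc cells carrying a stable Gli1-driven firefly luciferase reporter; nearly all actives have a fitted effect of over 15% in size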
# Conditions: NIH/3T3 Gli1-Luc reporter, luciferase, 24 h, stronger effect = higher value; series mostly up to 92.4 µM
# Excerpt: National Center for Advancing Translational Sciences [NCATS]
# NIH Chemical Genomics Center [NCGC]
# U.S. Environmental Protection Agency [EPA]
# National Institutes of Environmental Health Sciences [NIEHS]
# National Toxicology Program [NTP]
# The sonic hedgehog (Shh) pathway is essential for normal embryonic development. Dysregulation of the Shh pathway can cause severe developmental defects in organs. Therefore chemicals that interfere with the pathway are potential developmental toxicants. A cell line designated 3T3Gli1-Luc (DMB/OARSA/CFSAN/FDA, Laurel, MD), a NIH/3T3 derived clone containing stably integrated Gli1-Luc reporter is used to detect chemical interference of the Shh pathway, by changes in the expression of the firefly Luc gene under the control of the Gli1 transcriptional response element. This cell line was used to screen Tox21 libraries for identifying and prioritizing the potential developmental toxicants that interfere Shh pathway.
# 3T3 Gli1-Luc cells were dispensed at 2,000 per well in 5uL of culture medium into white solid bottom 1536-well plates (Greiner Bio-One, Monroe, NC) using a Multidrop Combi (Thermo Scientific, Waltham, MA) dispenser. The assay plates were incubated at 37 C and 5% CO2 for 4hr, and then 23nL of compounds dissolved in DMSO and positive control were transferred using a Pintool station (Wako, San Diego, CA). The assay plates were incubated at 37C and 5% CO2 for 24hr. For luciferase read, 4uL of Amplite Luciferase reporter gene assay reagent (AAT Bioquest, Inc. Sunnyvale, CA) was added to each well of the assay plates using Flying Reagent Dispenser (FRD, Aurora Discovery, San Diego, CA) and incubated at room temperature for 30min. The luminescence signal was measured using a ViewLux plate reader (Perkin Elmer, Shelton, CT).
# % is scaled to controls: 0 for no effect and ±100 for the full control effect.
Structure (SMILES),outcome,activity change
CCCCCC1CCCC(=O)O1 (stereo not given),inactive,
NC(=O)NC(=O)Cc1ccccc1,inactive,
OC(CCN1CCCCC1)(c1ccccc1)c1ccccc1,inactive,
O=C(c1ccc2c(c1)C(=O)OC2=O)c1ccc2c(c1)C(=O)OC2=O,inactive,
Nc1cc(C(=O)O)ccc1Cl,inactive,
Cc1cccc(C(=O)O)c1[N+](=O)[O-],inactive,
C=CCCCCCCCCCCC,,0.0597% [at 8.39 µM] (inactive)
O=C(O)c1c(Cl)ccc(Cl)c1Cl,inactive,
C=C(C)C(=O)OC,inactive,
CCS(=O)(=O)CCn1c([N+](=O)[O-])cnc1C,inactive,
NS(=O)(=O)c1cc2c(cc1Cl)NC(C(Cl)Cl)NS2(=O)=O (stereo not given),inactive,
Nc1ccc(/C=C/c2ccc(N)cc2S(=O)(=O)O)c(S(=O)(=O)O)c1,,-0.943% [at 0.349 µM] (inactive)
C=C[C@@H](C)CCC=C(C)C,inactive,
COc1cc2c(Nc3ccc(Br)cc3F)ncnc2cc1OCC1CCN(C)CC1,inactive,
O=CN1CCOCC1,inactive,
c1ccccc1,inactive,
C[CH2][Ge]([Cl])([CH2]C)[CH2]C,inactive,
CC1CCC(C(C)(C)S)C(=O)C1 (stereo not given),inactive,
COc1cc(C=O)ccc1OC(=O)C(C)C,inactive,
NS(=O)(=O)c1ccc(Cl)c(S(N)(=O)=O)c1,inactive,

Structure (SMILES),outcome,activity change
CCc1nccnc1C,inactive,
C[C@H]1O[C@H](O[C@H]2[C@H](O)[C@@H](O)[C@@H](O[C@H]3[C@H](O)[C@@H](O)[C@H](O)O[C@@H]3CO)O[C@@H]2CO)[C@H](O)[C@@H](O)[C@@H]1N[C@H]1C=C(CO)[C@@H](O)[C@H](O)[C@H]1O,inactive,
C=CCOCC(O)CCl (stereo not given),inactive,
Cc1ccc2c(c1)c1c3n2CCNC3CCC1 (stereo not given),inactive,
Cc1c(C(C)C)c(=O)n(-c2ccccc2)n1C,inactive,
O=C(CN1CCN(Cc2ccc3c(c2)OCO3)CC1)N1c2ccccc2Sc2ccccc21,inactive,
CCCC(C)CC (stereo not given),inactive,
CCCCCN(CCCOC)C(=O)C(CCC(=O)O)NC(=O)c1ccc(Cl)c(Cl)c1 (stereo not given),inactive,
C[C@H](CCC(=O)O)[C@H]1CC[C@H]2[C@@H]3[C@H](O)C[C@@H]4C[C@H](O)CC[C@]4(C)[C@H]3C[C@H](O)[C@]12C,inactive,
Nc1cc(S(=O)(=O)O)ccc1S(=O)(=O)O,inactive,
O=C1CC[C@H](C(=O)N2CCCCC2)N1,inactive,
CC1(N)CCC(C(C)(C)N)CC1 (stereo not given),inactive,
CC(=O)N(CC(O)CO)c1c(I)c(C(=O)NCC(O)CO)c(I)c(C(=O)NCC(O)CO)c1I (stereo not given),inactive,
CCCO,inactive,
Cc1ccccc1C(=O)N1CC/C(=N\OS(=O)(=O)O)c2ccc(Cl)cc21,inactive,
CC(=O)Nc1ccc(C)cc1,inactive,
SCCSCCS,inactive,
CN[C@@H]1[C@@H](O)[C@@H](O[C@@H]2[C@H](O)[C@H](O[C@H]3OC(CN)=CC[C@H]3N)[C@@H](N)C[C@H]2N)OCC1(C)O (stereo not given in full),inactive,
O=c1[nH]c(=O)c2ccccc2o1,inactive,
CCN1CN(CC)CN(CC)C1,inactive,
